Assay results reported in PubChem BioAssay (NCI).
About 79,000 compounds went through this panel and 15% of them were active in at least one assay; those are over-represented in the sample as a whole. Values without a mark were called inactive. Calls of active or inactive are those of the source. No stated cut-off is given here; in the data, active means growth inhibition above about 70%; inactive means the rest.

Assay: NCI Yeast Anticancer Drug Screen. Data for the rad50 strain (AID 155);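 further: 0% = growth of vehicle-only cultures of the same strain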
Details: S. cerevisiae rad50 strain growth inhibition; at 5.0 µM (retest, dose inferred, filed as 0.5); active compounds read high
Procedure, shortened: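 Cells are treated with compound, grown, and their growth is then scored against vehicle-only cultures of the same repair-deficient yeast strain.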

Structure (SMILES) | growth inhibition
COC(=O)[C@@]12OC[C@]34[C@H]([C@@H](O)[C@@H]1O)[C@@]1(C)CC(=O)C(O)=C(C)[C@@H]1C[C@H]3OC(=O)[C@H](OC(=O)C(Cc1ccccc1)NC(=O)OC(C)(C)C)[C@@H]24 (some centres undefined) | 24%
CCCCCCCCCCCCCCCC(=O)NCC[N+](C)(CC)CC | -32%
Oc1ccc(CCCCCc2ccc(O)cc2)cc1 | 4%
NN(Cc1ccccc1)c1ccccc1 | 50%
CCOC(=O)c1[nH]cc(C)c1-c1ccc2c(-c3ccccc3)nc3ccccc3n12 | 5%
COC(=O)c1cn(NS(=O)(=O)c2ccc(OC)cc2)cc1C(=O)OC | -6%
CN(C)c1cc2c(cc1[N+](=O)[O-])-c1ccccc1C2O (centres undefined) | 5%
CN(C)CCOc1cc2c(c3ccccc13)-c1ccccc1C2O (centres undefined) | 30%
BrC(Br)([P+](c1ccccc1)(c1ccccc1)c1ccccc1)[P+](c1ccccc1)(c1ccccc1)c1ccccc1 | 18%
CCOCCNc1ncnc2c1cnn2C | 2%
C[C@H](CCC1=NCCN1)[C@H]1CC[C@H]2[C@@H]3CC[C@@H]4C[C@H](O)CC[C@]4(C)[C@H]3C[C@H](O)[C@]12C | 93% (active)
CCOC(=O)C1=C(c2ccccc2)N(C)c2ccccc2S1 | 4%
C(=P(c1ccccc1)(c1ccccc1)c1ccccc1)[P+](c1ccccc1)(c1ccccc1)c1ccccc1.[Br][Cu][Br] | 98% (active)
COc1ccc(N(C)Sc2ccccc2)cc1 | -12%
COc1ccc(Cc2c(-c3ccc(C)cc3)n[nH]c(=O)c2C2C(=O)N(c3ccccc3)N=C2c2ccccc2)cc1 (centres undefined) | 98% (active)
N#CSC#CCCC#CSC#N | 52%
c1ccc2c(c1)OCC(CNCCNCC1COc3ccccc3O1)O2 (centres undefined) | 51%
CC(C)(C)OC(=O)N[C@H]1CC2(C=C(Cl)C(=O)C(Cl)=C2)OC1=O | 32%
c1ccc([P+](c2ccccc2)(c2ccccc2)C2CCCC2)cc1 | -18%
COc1ccc2nc(-c3ccc(Cl)cc3)[nH]c2c1 | 1%
CC[C@H](CC[C@@H](C)C1CC[C@H]2[C@@H]3CCC4=CC(=O)CC[C@]4(C)[C@H]3CC[C@]12C)C(C)C (some centres undefined) | -4%
CCOC(=O)N/N=C/c1ccc(N(C)CCC#N)cc1 | 7%
CC(Br)C(=O)c1ccc2cc(Cl)c3ccccc3c2c1 (centres undefined) | -2%
Cc1ccc(-n2cc(-c3ccc(Cl)cc3)c3c(NN)ncnc32)cc1 | -20%
O=C1c2ccccc2C(=O)c2c1ccc(C(=O)O)c2-c1ccc2ccccc2c1 | 5%

Same assay, conditions: S. cerevisiae rad50 strain growth inhibition; at 50.0 µM (retest, dose inferred, filed as 5.0); active compounds read high

Structure (SMILES) | growth inhibition
C1=NC2c3ccccc3Cc3cccc1c32 (centres undefined) | 94% (active)
COc1ccc2c(c1)CN([C@@H](C)[C@H]1CC[C@H]3[C@@H]4CC[C@H]5C[C@@H](O)CC[C@]5(C)[C@H]4CC[C@]13C)CO2 | 99% (active)
Cc1c(N)nc(C(CC(N)=O)NCC(N)C(N)=O)nc1C(=O)NC(C(=O)NC(C)C(O)C(C)C(=O)NC(C(=O)NCCc1nc(-c2nc(C(=O)NCCCNCCCc3ccccn3)cs2)cs1)C(C)O)C(OC1OC(CO)C(O)C(O)C1OC1OC(CO)C(O)C(OC(N)=O)C1O)c1cnc[nH]1 (centres undefined) | 99% (active)
COc1cc2c(cc1O)-c1c(cnn1-c1ccccc1)CCC2 | 85% (active)
CN(C)CC(CN(C)C)C(=O)c1ccc(Oc2ccc(Cl)cc2)cc1 | 98% (active)
N#CCCN(CCC#N)Cc1c(O)c(O)c(CN(CCC#N)CCC#N)c2ccccc12 | 12%
Cc1cc2c(c([N+](=O)[O-])c1C)C(=O)C(Br)=C(N)C2=O | 98% (active)
O=C(O)CSC(=S)N1CCCC1 | 5%
CNC1=C2NC(=O)/C(C)=C\C=C\C(C)C(O)C(C)C(O)C(C)C(OC(C)=O)C(C)C(OC)/C=C/OC3(C)Oc4c(C)c(O)c(c(c4C3=O)C1=O)C2=O (centres undefined) | 56%
O=c1c(Cl)nsnc1Cl | 100% (active)
CC(NC(=O)OCc1ccccc1)C(=O)NNc1ccccc1Cl (centres undefined) | 96% (active)
O=C(OCc1ccccc1CN1CCOCC1)c1cccc(Br)c1 | 32%
OC(COc1ccc(Cl)cc1)COc1ccc(Cl)cc1 | 92% (active)
Cc1c(-c2ccc(C(=N)N)cc2)oc(-c2ccc(C(=N)N)cc2)c1C | 98% (active)
COC(=O)[C@@]12OC[C@]34[C@H]([C@@H](O)[C@@H]1O)[C@@]1(C)CC(=O)C(O)=C(C)[C@@H]1C[C@H]3OC(=O)[C@H](OC(=O)C(Cc1ccccc1)NC(=O)OC(C)(C)C)[C@@H]24 (some centres undefined) | 73% (active)
CCCCCCCCCCCCCCCC(=O)NCC[N+](C)(CC)CC | 0%
Oc1ccc(CCCCCc2ccc(O)cc2)cc1 | 99% (active)
NN(Cc1ccccc1)c1ccccc1 | 83% (active)
CCOC(=O)c1[nH]cc(C)c1-c1ccc2c(-c3ccccc3)nc3ccccc3n12 | 65%
COC(=O)c1cn(NS(=O)(=O)c2ccc(OC)cc2)cc1C(=O)OC | 8%

Structure (SMILES) | growth inhibition
CN(C)c1cc2c(cc1[N+](=O)[O-])-c1ccccc1C2O (centres undefined) | 48%
CN(C)CCOc1cc2c(c3ccccc13)-c1ccccc1C2O (centres undefined) | 96% (active)
BrC(Br)([P+](c1ccccc1)(c1ccccc1)c1ccccc1)[P+](c1ccccc1)(c1ccccc1)c1ccccc1 | 73% (active)
CCOCCNc1ncnc2c1cnn2C | -5%
C[C@H](CCC1=NCCN1)[C@H]1CC[C@H]2[C@@H]3CC[C@@H]4C[C@H](O)CC[C@]4(C)[C@H]3C[C@H](O)[C@]12C | 99% (active)
CCOC(=O)C1=C(c2ccccc2)N(C)c2ccccc2S1 | 55%
C(=P(c1ccccc1)(c1ccccc1)c1ccccc1)[P+](c1ccccc1)(c1ccccc1)c1ccccc1.[Br][Cu][Br] | 99% (active)
COc1ccc(N(C)Sc2ccccc2)cc1 | 64%
COc1ccc(Cc2c(-c3ccc(C)cc3)n[nH]c(=O)c2C2C(=O)N(c3ccccc3)N=C2c2ccccc2)cc1 (centres undefined) | 95% (active)
N#CSC#CCCC#CSC#N | 57%
c1ccc2c(c1)OCC(CNCCNCC1COc3ccccc3O1)O2 (centres undefined) | 69%
CC(C)(C)OC(=O)N[C@H]1CC2(C=C(Cl)C(=O)C(Cl)=C2)OC1=O | 70% (active)
c1ccc([P+](c2ccccc2)(c2ccccc2)C2CCCC2)cc1 | 7%
COc1ccc2nc(-c3ccc(Cl)cc3)[nH]c2c1 | 88% (active)
CC[C@H](CC[C@@H](C)C1CC[C@H]2[C@@H]3CCC4=CC(=O)CC[C@]4(C)[C@H]3CC[C@]12C)C(C)C (some centres undefined) | 18%
CCOC(=O)N/N=C/c1ccc(N(C)CCC#N)cc1 | 6%
CC(Br)C(=O)c1ccc2cc(Cl)c3ccccc3c2c1 (centres undefined) | 99% (active)
Cc1ccc(-n2cc(-c3ccc(Cl)cc3)c3c(NN)ncnc32)cc1 | 30%
O=C1c2ccccc2C(=O)c2c1ccc(C(=O)O)c2-c1ccc2ccccc2c1 | 97% (active)
